Drawing on PubChem BioAssay, this text covers composite z-score and z-score for 16 molecules.

Active and inactive are the calls of the source.

Assay [1] in a line: compounds binding Alexa647 anti-His antibody – biochemical, small-molecule microarray, 635 nm fluorescence, artefact control for SMM control protein annotation, primary screen (AID 1128).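 Also: score merges feature fluorescence with signal-to-noise for each printed compound spot.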 Particulars: higher = more signal.
Assay [2] deals with Human papillomavirus type 1a E7 protein (residues 1-88). Description: HPV1a E7 small-molecule binders, primary screen, biochemical, small-molecule microarray, residues 1-88, 635 nm (AID 1129). Conditions: small-molecule microarray binding, fluorescence 635 nm; higher = more signal.
For assay [3], the target named is Focal adhesion kinase 1 (Homo sapiens) (UniProt Q05397). Description: PTK2 protein binding on printed compound slides – biochemical, small-molecule microarray, 635/667 nm fluorescence, BSA, DTT, primary screen (AID 1130).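 Also: composite of spot emission at 667 nm and signal to noise over triplicate slides.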 Particulars: 635 nm fluorescence, higher = more signal.
Chain of Focal adhesion kinase 1 (Homo sapiens) (Q05397 whole entry, looked up): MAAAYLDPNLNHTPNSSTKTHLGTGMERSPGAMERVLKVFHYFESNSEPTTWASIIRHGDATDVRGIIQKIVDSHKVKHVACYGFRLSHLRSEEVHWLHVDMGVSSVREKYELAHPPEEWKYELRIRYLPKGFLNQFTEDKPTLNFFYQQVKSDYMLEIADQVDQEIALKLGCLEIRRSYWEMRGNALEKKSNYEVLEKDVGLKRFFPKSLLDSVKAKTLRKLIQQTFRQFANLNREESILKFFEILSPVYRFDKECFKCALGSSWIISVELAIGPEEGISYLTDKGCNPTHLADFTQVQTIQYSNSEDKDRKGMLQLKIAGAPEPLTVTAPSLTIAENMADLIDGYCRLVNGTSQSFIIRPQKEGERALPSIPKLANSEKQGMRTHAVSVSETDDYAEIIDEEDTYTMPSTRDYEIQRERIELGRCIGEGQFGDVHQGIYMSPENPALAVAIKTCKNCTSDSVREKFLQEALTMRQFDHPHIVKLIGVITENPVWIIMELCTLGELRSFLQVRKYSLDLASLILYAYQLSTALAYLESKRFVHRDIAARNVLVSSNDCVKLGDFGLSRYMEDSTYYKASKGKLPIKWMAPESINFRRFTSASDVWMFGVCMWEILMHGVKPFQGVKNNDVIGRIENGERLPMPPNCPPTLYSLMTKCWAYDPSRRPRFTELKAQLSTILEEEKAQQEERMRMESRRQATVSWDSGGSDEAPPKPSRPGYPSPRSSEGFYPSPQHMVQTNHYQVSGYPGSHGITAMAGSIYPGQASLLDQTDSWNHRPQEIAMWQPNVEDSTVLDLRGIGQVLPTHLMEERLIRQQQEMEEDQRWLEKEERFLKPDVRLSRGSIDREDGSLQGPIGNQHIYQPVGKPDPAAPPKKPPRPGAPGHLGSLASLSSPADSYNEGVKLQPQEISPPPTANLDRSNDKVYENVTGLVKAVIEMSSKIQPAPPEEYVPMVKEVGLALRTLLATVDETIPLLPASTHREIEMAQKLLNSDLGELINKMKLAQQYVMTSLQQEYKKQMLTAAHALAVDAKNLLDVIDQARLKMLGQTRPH
Assay [4] concerns Fibrinogen (Alexa647-labelled). Description: Alexa647-fibrinogen binding to printed small molecules – biochemical, small-molecule microarray, 635/667 nm fluorescence, artefact control for SMM control-protein annotation, profiling panel (AID 1131).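 Also: z-score merges 667 nm fluorescence with per-spot signal-to-noise over triplicate slides.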 Particulars: fibrinogen-A647 binding fluorescence, higher = more signal.
For assay [5], the target named is Follistatin (Homo sapiens) (UniProt P19883). As to the kind of experiment: FST protein binding to printed compounds – biochemical, small-molecule microarray, 635/667 nm fluorescence, primary screen (AID 1132). Conditions: 635 nm fluorescence, higher = more signal.
Chain of Follistatin (Homo sapiens) (P19883 whole entry, looked up): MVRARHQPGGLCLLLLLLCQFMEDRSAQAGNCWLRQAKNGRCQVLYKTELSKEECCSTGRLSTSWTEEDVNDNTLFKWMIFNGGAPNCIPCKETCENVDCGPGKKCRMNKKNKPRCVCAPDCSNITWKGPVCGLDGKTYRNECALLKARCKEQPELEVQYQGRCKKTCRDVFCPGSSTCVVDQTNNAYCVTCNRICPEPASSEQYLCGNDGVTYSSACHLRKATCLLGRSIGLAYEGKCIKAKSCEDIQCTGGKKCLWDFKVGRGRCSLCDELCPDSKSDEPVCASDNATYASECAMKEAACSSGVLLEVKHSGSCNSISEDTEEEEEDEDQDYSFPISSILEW
Assay [6] addresses Fibroblast growth factor 2 (Homo sapiens) (UniProt P09038). Description: basic fibroblast growth factor binding to printed compounds – biochemical, small-molecule microarray, 635/667 nm fluorescence, primary screen (AID 1133). Particulars: FGF2, fluorescence 635/667, higher = more signal.
Assay [7] is described as follows: JC-1 mitochondrial potential readout, lung cancer cells – cell-based, A549, JC-1 fluorescence, basal, 24 h, 100 nL, profiling panel (AID 1138).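 Also: A549 lung adenocarcinoma cells under basal conditions with no added stimulus; test concentration not given here.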 Conditions: higher = more signal.
The subject of the next assay is Lefty1. Description: Lefty1 protein binding to printed compounds – biochemical, small-molecule microarray, 635/667 nm fluorescence, primary screen (AID 1139). Particulars: fluorescence 635/667, higher = more signal.
Assay [8] has as its system wheat germ agglutinin (Triticum aestivum), Alexa647-labelled. As to the kind of experiment: Alexa647-WGA lectin binding to printed small molecules – biochemical, small-molecule microarray, 635/667 nm fluorescence, artefact control for SMM control-protein annotation, profiling panel (AID 1140).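 Also: score merges 667 nm feature emission with signal to noise over triplicate slides.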 Particulars: WGA-A647 binding, 635 nm fluorescence, higher = more signal.
In assay [9] the target is Luciferin 4-monooxygenase (Photinus pyralis) (UniProt P08659). As to the kind of experiment: inhibition of purified Photinus pyralis luciferase – biochemical, luminescence, purified enzyme, 2006 set, primary screen (AID 1141).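 Also: cell-free assay with purified firefly luciferase at 100 ng per well in PBS; test concentration not given here.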 Particulars: purified firefly luciferase, SteadyGlo luminescence, 30 min; higher = more signal, called active from +8 up or from −8 down.
Chain of Luciferin 4-monooxygenase (Photinus pyralis) (P08659 whole entry, looked up): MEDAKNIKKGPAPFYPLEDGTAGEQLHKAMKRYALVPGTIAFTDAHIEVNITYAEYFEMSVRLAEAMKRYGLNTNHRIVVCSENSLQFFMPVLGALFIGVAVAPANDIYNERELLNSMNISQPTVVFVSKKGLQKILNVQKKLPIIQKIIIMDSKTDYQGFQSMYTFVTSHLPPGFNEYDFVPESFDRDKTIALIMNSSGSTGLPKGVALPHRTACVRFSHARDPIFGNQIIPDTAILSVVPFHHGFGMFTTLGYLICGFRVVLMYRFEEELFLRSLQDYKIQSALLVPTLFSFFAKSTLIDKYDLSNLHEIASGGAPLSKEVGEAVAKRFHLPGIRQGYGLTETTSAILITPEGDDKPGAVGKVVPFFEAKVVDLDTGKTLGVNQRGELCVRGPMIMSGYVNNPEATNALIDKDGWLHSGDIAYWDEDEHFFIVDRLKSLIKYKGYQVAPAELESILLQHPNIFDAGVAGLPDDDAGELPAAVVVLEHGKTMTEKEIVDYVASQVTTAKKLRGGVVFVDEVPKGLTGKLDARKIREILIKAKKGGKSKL

Chain of Fibroblast growth factor 2 (Homo sapiens) (P09038 whole entry, looked up): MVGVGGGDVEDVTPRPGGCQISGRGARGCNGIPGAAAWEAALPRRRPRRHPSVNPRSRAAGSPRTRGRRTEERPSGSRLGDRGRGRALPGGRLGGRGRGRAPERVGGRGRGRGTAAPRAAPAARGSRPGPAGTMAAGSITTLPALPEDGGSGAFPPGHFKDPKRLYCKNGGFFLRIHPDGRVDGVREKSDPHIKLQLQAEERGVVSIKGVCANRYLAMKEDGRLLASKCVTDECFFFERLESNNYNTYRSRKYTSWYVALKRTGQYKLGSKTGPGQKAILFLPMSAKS

For the molecule `[N-]=[N+]=Nc1ccccc1C[C@@]1(C(=O)NCCN2CCOCC2)N=C(c2ccc(OCCCO)cc2)O[C@@H]1c1ccccc1N=[N+]=[N-]`, the composite z-score in assay [1] was found to be 2.81; in [2] it was 1.24; in [3], 0.587; in assay [4], 0.989; in assay [5], 1.2; in [6], 0.752. The composite z-score was 0.383 with Lefty1 and 0.898 in assay [8]. Besides, the z-score in assay [7] is -0.381; in assay [9] it was -1.71 (inactive).
As to `COc1ccc(CCNC(=O)[C@@]2(Sc3ccc(C)cc3)CC(=O)N(Cc3ccccc3C(F)(F)F)[C@@H]2c2ccc(CO)cc2I)cc1`, the composite z-score in [1] is 2.42; in assay [2], 0.0953; in assay [3], -0.326; in [4], 0.685; in assay [5] it was -0.706; in assay [6], -0.512. Further, the results for the composite z-score (in the assay on Lefty1; in [8]) were -1.63 and 0.827, respectively. The z-score in [7] is 1.56; in [9], -0.555 (inactive).
On to `COc1ccc(CCNC(=O)[C@@]2(Cc3ccccc3I)c3ccccc3C(=O)N(C3CCCCC3)[C@H]2c2ccc(CO)cc2)cc1`, for which the composite z-score in assay [1] is 0.362; in assay [2], 0.839; in assay [3] it was 0.22; in assay [4] it was 0.434; in assay [5], 0.341; in [6], -0.199. For the same molecule, the composite z-score was determined as 0.106 in the assay on Lefty1 and 0.177 in [8]. Moreover, the z-score in assay [7] is 0.348; in assay [9] it was 1.18 (inactive).
On to `COC(=O)c1c(CC[C@@H](CO)NC(=O)N2CCC[C@H]2Cn2cc(C3(O)CCCCC3)nn2)oc(C(C)=O)c1C(=O)OC`, for which the composite z-score was 0.794 in assay [1]; 0.759 in [2]; -0.0763 in assay [3]; 0.888 in [4]; 0.745 in assay [5]; 1.59 in assay [6]. For the same molecule, the composite z-score is 1.39 with Lefty1 and -0.0239 in assay [8]. Also, the z-score in assay [7] was -0.403; in assay [9] it was 0.97 (inactive).
For the molecule `CCOC(=O)C[C@H]1[C@H](OC(=O)c2cc3ccccc3oc2=O)[C@@H](NC(=O)c2ccc3ccccc3n2)c2cc(OCCCO)ccc2N1C(=O)Cc1ccc(OC)cc1`, the composite z-score in [1] was 0.357; in [2], 1.18; in assay [3], 0.277; in [4] it was 0.953; in assay [5], 1.06; in assay [6] it was 0.509. The composite z-score turned out to be 1.06 with Lefty1 and 0.275 in assay [8]. Further, the z-score in [7] is 0.57; in [9], 0.798 (inactive).
Turning to `[N-]=[N+]=Nc1ccccc1[C@@H]1OC(c2ccc(OCCCO)cc2)=N[C@]1(Cc1ccccc1)C(=O)O`, the composite z-score turned out to be 1.87 in [1]; 1.21 in assay [2]; 0.854 in assay [3]; 0.803 in assay [4]; 1.31 in [5]; 0.32 in assay [6]. The composite z-score with Lefty1 is -0.028; in [8], 1.09. In addition, the z-score in assay [7] was 0.506; in assay [9], -9.46 (active).
As to `C=CCC(OC(C)=O)[C@@H]1[C@@H](N(Cc2cccc3ccccc23)C(=O)Cc2ccc(F)cc2)c2cc(OCCCO)ccc2N1C(=O)c1ccc2ccccc2c1` (stereo not given in full), the composite z-score in assay [1] is 0.301; in [2], -0.247; in assay [3], 0.114; in assay [4], 0.131; in [5], 0.7; in assay [6], -0.328. The composite z-score was found to be 0.117 in the assay with Lefty1 and 0.0096 in assay [8]. Moreover, the z-score in [7] is 1.03; in [9], 0.739 (inactive).
Regarding `O=C1NC(=O)C2C1C=CC(C(O)c1ccco1)N2Nc1ccc(Cl)cc1Cl` (stereo not given), the composite z-score in assay [1] was 0.478; in assay [2] it was 0.944; in [3] it was -0.367; in [4] it was -0.468; in assay [5], 1.13; in assay [6], -0.311. For the same molecule, the composite z-score is 0.121 with Lefty1 and 0.673 in assay [8]. Also, the z-score in [7] is -0.553; in assay [9], -0.512 (inactive).
Turning to `NC(=O)[C@@]1(Cc2ccccc2)COC(c2ccc(OCCCO)cc2)=N1`, the composite z-score in assay [1] is 1.19; in assay [2], -0.974; in [3], 0.0264; in assay [4], -0.979; in assay [5], -0.0248; in assay [6], 0.387. Also, the composite z-score came out at 0.0016 in the assay on Lefty1 and 0.523 in assay [8]. For the same molecule, the values for the z-score in assay [7] and in assay [9] were -0.244 and -4.28 (inactive), respectively.
In the case of `CCOc1cc(C(O)C2C=CC3C(=O)NC(=O)C3N2Nc2ccc(Cl)cc2Cl)ccc1O` (stereo not given), the composite z-score is -0.254 in assay [1]; -0.537 in assay [2]; 0.725 in assay [3]; 0.332 in [4]; -0.403 in assay [5]; -0.744 in assay [6]. Also, the composite z-score in the assay on Lefty1 was -1.33; in assay [8] it was 0.235. Further, the figures for the z-score in assay [7] and in assay [9] were -0.262 and 0.445 (inactive), respectively.
In the case of `Cc1ccc(F)cc1S(=O)(=O)N[C@@H]1CCN(Cc2ccc(Br)cc2)C1`, the composite z-score in assay [1] was -0.325; in [2] it was -0.464; in assay [3], -0.408; in assay [4], 0.79; in [5], 0.639; in assay [6] it was 0.677. Also, the composite z-score turned out to be 0.983 in the assay with Lefty1 and 0.124 in [8]. The z-score in assay [7] is 1.47; in assay [9], -0.457 (inactive).
With `C=CCNC(=O)[C@@H]1[C@H]2C(=O)O[C@H](c3ccccc3)[C@H](c3ccccc3)N2[C@H](c2ccccc2OCCO)[C@@]12C(=O)Nc1ccc(C#CCC(C(=O)OC)C(=O)OC)cc12`, the composite z-score in assay [1] turned out to be 1.03; in assay [2], 1.2; in assay [3], 0.978; in assay [4] it was 0.0251; in [5], 0.67; in [6], 0.335. For the same molecule, the composite z-score is -0.0767 in the assay on Lefty1 and 0.551 in assay [8]. Also, the z-score is -1.44 in assay [7] and -0.238 (inactive) in assay [9].
As for `Cc1ccc(S[C@]2(C(=O)NCCN3CCOCC3)CC(=O)N(Cc3ccccc3Cl)[C@@H]2c2ccc(CO)cc2I)cc1`, the composite z-score in assay [1] is -0.882; in assay [2], -0.227; in [3], 1.09; in [4] it was -0.646; in [5], -0.349; in assay [6], 0.388. Besides, the composite z-score is -1.57 in the assay with Lefty1 and 0.498 in assay [8]. Moreover, the values for the z-score in assay [7] and in [9] were 1.08 and -0.43 (inactive), respectively.
Take `C=C(/C(=C/C[C@H](OC(C)=O)c1ccc(CO)o1)c1cnc2ccccc2c1)C(C)C`: the composite z-score worked out at 1.07 in assay [1]; 1.16 in assay [2]; 0.38 in assay [3]; 0.988 in assay [4]; 1.39 in assay [5]; 1.41 in assay [6]. Also, the composite z-score in the assay with Lefty1 stood at 1.55; in assay [8], 1.33. Moreover, the z-score is -0.874 in [7] and -1.41 (inactive) in [9].
In the case of `COC(=O)[C@@]1(Cc2ccc(OC)cc2)[C@H]2c3cc(C(=O)N4CCCC4)n(CCc4c[nH]c5ccc(OC)cc45)c3C[C@H]2CN1C(=O)c1ccccc1`, the composite z-score was 1.99 in assay [1]; 1.18 in assay [2]; 0.894 in [3]; 0.755 in assay [4]; 1.22 in assay [5]; -0.904 in assay [6]. The composite z-score is -0.162 with Lefty1 and 1.29 in [8]. The z-score is 0.675 in assay [7] and 1.3 (inactive) in [9].
As for `CC(CO)N1C(=O)[C@]2(C)C3C(=O)OCCC/C=C\[C@H]3OC23C=CCN(c2ccc(Cl)cc2)C(=O)[C@@H]13` (stereo not given in full), the composite z-score is -0.263 in assay [1]; -0.48 in assay [2]; 1.53 in assay [3]; -0.316 in [4]; -0.568 in [5]; -0.85 in assay [6]. Also, the results for the composite z-score (in the assay with Lefty1; in assay [8]) were -0.506 and -0.335, respectively. Moreover, the z-score was 0.444 in assay [7] and -0.53 (inactive) in assay [9].
